Only some compounds are listed: those with a hit (about 2.6% of all), similar ones and a draw of the others.
GLP1R inv ag: acts as inverse agonist at human GLP-1 receptor | HEK293 GLP-1R CRE-luciferase, luminescence, 24 h; GLP-1R form is constitutively active | Potency, µM (highest dose often 38.3 µM), for the others: at the top dose activity change, negative = inhibition, hits mostly inhibitors | P43220 | AID 624417 | 1.6% of 410,000 active; also: % is scaled to controls: 0 for no effect and ±100 for the full control effect; nearly all actives have a fitted effect of over 55% in size
Target sequence (P43220 whole entry, looked up): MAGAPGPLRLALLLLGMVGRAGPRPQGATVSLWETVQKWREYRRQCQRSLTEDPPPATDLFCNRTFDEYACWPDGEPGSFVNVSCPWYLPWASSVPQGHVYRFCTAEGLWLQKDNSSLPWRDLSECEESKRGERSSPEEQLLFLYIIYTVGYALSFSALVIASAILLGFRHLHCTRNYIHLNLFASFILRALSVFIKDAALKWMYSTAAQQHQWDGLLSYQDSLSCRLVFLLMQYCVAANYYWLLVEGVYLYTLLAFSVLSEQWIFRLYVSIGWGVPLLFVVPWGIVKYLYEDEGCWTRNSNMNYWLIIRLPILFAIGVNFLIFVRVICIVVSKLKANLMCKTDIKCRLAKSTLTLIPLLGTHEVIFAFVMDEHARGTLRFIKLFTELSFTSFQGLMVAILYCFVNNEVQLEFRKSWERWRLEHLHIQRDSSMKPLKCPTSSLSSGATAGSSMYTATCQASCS
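Assay principle: reduced luminescence from a cAMP-responsive reporter in HEK293 cells co-expressing a constitutively active GLP-1R. Conditions: 24 hr compound incubation, 37 deg C, 5% CO2.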
HEK293 tox: cytotoxicity counter-screen for GLP-1 receptor inverse agonists | HEK293 cAMP-luciferase reporter cells, luminescence, 24 h | Potency, µM (top dose mostly 38.3 µM), for inactives: at the highest dose activity change, negative = inhibition, actives largely listed as inhibitors | 0.13% of 410,000 active | AID 624418;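 also: loss of luciferase light is scored as toxicity; % is scaled to controls: 0 for no effect and ±100 for the full control effect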
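MLSMR compounds, 24 hr on cells at 37 deg C/5% CO2; luminescence after luciferase reagent (12 min RT). Inhibition counted as the undesired cytotoxic outcome.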
GLP1R ag: GLP-1 receptor (human) agonism | HEK293 GLP-1R CRE-luciferase, luminescence, 4-6 h; cells express a hypersensitive GLP-1R form | Potency, µM (titrated, usually from 45.6 µM), for inactives: at the top dose activation, actives largely listed as activators | 0.007% of 380,000 active; also: % of control where 0% means no effect
BRCA1 expr up: BRCA1 expression activation | MCF7-BRCA1-FFLuc reporter, luminescence, 48 h; response scale: scaled: vehicle 0%, 10 µM genistein 100% | Potency, µM (series often up to 46.1 µM), without a hit: at the top dose activation, most hits filed as activators | 1.1% of 380,000 active; also: nearly all actives have a fitted effect of over 80% in size
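MCF7-BRCA1-FFLuc, 2000 cells/well; 2 h attach, 37 °C/5% CO2; compound 48 h; luciferase substrate 15 min; luminescence end-point. Norm. to genistein 10 microM max activation and DMSO; concentration-response curves fitted.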
* hit, by the source's call; u = inconclusive; x = not tested or not shown. Calls follow the shape of the dose curve; as a rule, active = well fitted curve in the direction sought with a large enough effect; inconclusive = small, poorly fitted or top-dose-only effect, or another doubt; inactive = no such curve, though single readings can be large; an effect the other way counts as inactive or inconclusive. Potency is read from the fitted curve at half-maximal effect.

SMILES	GLP1R inv ag	HEK293 tox	GLP1R ag	BRCA1 expr up
CN(C)CC/C=C1\c2cc(Cl)ccc2Sc2cc(F)c(F)cc21	u	-11%	9%	-21%
Cc1ccc2c(c1)c1c(n2CC(O)CN2CCC(C)CC2)CCCC1 (stereo not drawn)	5.6µM*	u	-3%	-8%
CC(C)NC(=S)NC(=O)c1ccc(-c2ccccc2)cc1	10µM*	u	-4%	-13%
COc1ccc(C(=O)c2oc3ccc(OC)cc3c2N)cc1	-8%	23%	5%	5µM*
CN(CC(=O)Nc1ccc(OC(F)(F)F)cc1)C(=O)Cc1cccs1	11µM*	-3%	4%	-17%
c1ccc(-c2csc3ncnc(N4CCOCC4)c23)cc1	0%	0%	8%	-19%
Cc1ccc2occ(CC(=O)N(Cc3ccc(Cl)cc3)C3CCS(=O)(=O)C3)c2c1 (stereo not drawn)	11µM*	-7%	x	x
CN(C)CCCN(C(=O)c1ccc2c(c1)CCCC2)c1nc2cc3c(cc2s1)OCO3	2µM*	u	9%	-2%
N#CC1(Cc2ccc(Cl)cc2)c2ccccc2C=CN1C(=O)c1ccccc1 (stereo not drawn)	7.9µM*	15%	-8%	-56%
CCOC(=O)c1ccc2c(c1)N(Cc1cccc(C(F)(F)F)c1)C(=O)c1ccccc1S2(=O)=O	1%	2%	x	x
c1cc(CSc2nnc(-c3ccc4c(c3)OCO4)o2)ccn1	-5%	7%	8%	3.2µM*
Cc1ccccc1C(=O)NC(NC(=S)Nc1ccc(S(N)(=O)=O)cc1)C(Cl)(Cl)Cl (stereo not drawn)	u	-15%	-7%	-35%
Cc1ccc(NC(=O)N2CCCC(c3nc(-c4ccc(F)cc4)no3)C2)cc1 (stereo not drawn)	7.9µM*	u	1%	32%
O=C(C[n+]1cccc(Br)c1)c1cccc([N+](=O)[O-])c1	x	x	x	2%
CN(Cc1ccc(C(F)(F)F)cc1)C(=O)c1ccc(Oc2ccccc2)cc1	10µM*	4%	0%	-38%
CCOC(=O)c1oc2nc3c(cc2c1N)COC(C)(C)C3	0%	3%	-4%	7.9µM*
Cc1ccc(CCNC(=O)c2c(C)oc3ncn(CC(C)C)c(=O)c23)cc1	-14%	7%	x	0%
CC(=O)Nc1ccc(NC(=O)C2(C)Cc3c(-c4ccc5c(c4)OCO5)ccnc3O2)cc1 (stereo not drawn)	21%	-10%	25%	-8%
Cc1ccc(/C=C/C(=O)Nc2ccncc2)o1	1%	15%	2%	20%
CC(C)=CC(=O)Nc1nnc(-c2ccccc2C)s1	10%	-1%	2%	3.5µM*
CC(C)(C)n1nnnc1C(c1cccs1)N1CCCc2ccccc21 (stereo not drawn)	11µM*	2%	-11%	-33%
Oc1cccc(/C=N/Nc2cc(N3CCOCC3)nc(N3CCOCC3)n2)c1	3.5µM*	9%	-1%	-64%
Fc1cc(Cl)c(OCc2noc(-c3ccsc3)n2)c(Cl)c1	11%	-2%	1%	81%
CC(C)CN(CC(C)C)C(=O)Nc1ccccc1F	8.9µM*	30%	11%	17%
COc1ccc(/C=C/c2ccncc2)cc1	41%	-6%	11%	10µM*
SMILES	GLP1R inv ag	HEK293 tox	GLP1R ag	BRCA1 expr up
CC1c2[nH]c3ccccc3c2CCN1C(=O)Nc1ccccc1 (stereo not drawn)	u	7%	-16%	-57%
COc1cc2c(c(OC)c1OC)-c1c(cc3c(c1OC)OCO3)C[C@@H](C)[C@](C)(O)C2	x	x	4%	x
O=C(COc1ccc(Br)cc1CNCCc1ccccc1)NCc1ccccc1	10µM*	u	3%	-12%
Cc1cccc(/C=N/N2CCN(c3ccccc3)CC2)c1	-1%	8%	5%	u
CN1CCN(C(=O)c2ccc(CSc3ccc(Cl)cc3)cc2)CC1	5.6µM*	20%	-2%	-28%
Cc1oc2ncn(C)c(=O)c2c1C(=O)NCc1ccccc1	16%	4%	x	-7%
Cc1cc(N2CCCCC2)nc2ccc(NC(=O)c3ccc(Br)o3)cc12	2.8µM*	u	-7%	-17%
C[C@@]12CC[C@@H](C3=C(CCC3)C1)N2c1ccccc1	17%	0%	x	x
CCN(CC)C(=O)c1sc2c(c1C)c(=O)n(Cc1ccccc1)c(=O)n2Cc1ccccc1C	11µM*	-12%	x	x
CN(C)c1ccc(/C=C/c2c[n+](C)cc3ccccc23)cc1	x	x	x	-57%
COC(=O)N/N=C/c1cn(CC(C)COc2ccccc2)c2ccccc12 (stereo not drawn)	10µM*	-27%	-7%	-67%
C[C@@H]1CN([C@H](C)CO)C(=O)Cc2cc(NC(=O)CCC(F)(F)F)ccc2O[C@@H]1CN(C)C(=O)Nc1ccccc1	10%	-2%	0%	4%
O=S(=O)(Nc1ccc(Cc2ccncc2)cc1)c1ccc(Cl)c(Cl)c1	-1%	10µM*	1%	-25%
Cc1ccc(NC(=O)c2cc(S(=O)(=O)NCCC3=CCCCC3)ccc2F)cc1F	2µM*	-11%	1%	-88%
CCOC(=O)CCCC(=O)N1CCN(/[N+]([O-])=N/Oc2ccc([N+](=O)[O-])cc2[N+](=O)[O-])CC1	x	x	x	-3%
CCC(C)NC(=S)Nc1ccc2nc(N3CCN(CC)CC3)cc(C)c2c1 (stereo not drawn)	3.5µM*	u	-1%	-40%
O=C(O)c1ccc(S(=O)(=O)/N=C2\C=C(Nc3ccccc3F)C(=O)c3ccccc32)cc1	u	u	-9%	-92%
CCOC(=O)C1(CCc2ccccc2)CCN(Cc2nccn2CC)CC1	u	8.9µM*	7%	-48%
OC(COc1c(F)cc(Br)cc1F)CN1CCc2ccccc2C1 (stereo not drawn)	u	2%	-4%	-4%
COc1ccc(C(CNC(=O)COc2ccc(F)cc2Cl)N2CCCCC2)cc1 (stereo not drawn)	-14%	-23%	1%	-4%
O=C1C(Cl)=C(Nc2ccccc2)C(=O)c2ccccc21	-22%	u	1%	-88%
C[C@@H](CSc1ccc(Br)cc1)CN1CC[C@H](C(C)(C)C)CCC1=O	u	0%	-4%	-27%
C=CS(=O)(=O)c1c2cc(OC)ccc2nc2ccc(OC)cc12	u	372%	-11%	-88%
CC(/C=C/c1ccccc1)=N\NC(=S)NC(C)C	u	u	-9%	-14%
CN1CC(=O)N(CC(=O)Nc2cccc(C#N)c2)c2ccccc2C1=O	-2%	12%	x	x
O=[N+]([O-])c1ccc2oc(-c3ccccc3)nc2c1	10%	4%	4%	3.2µM*
CCN(CC)c1nc(NC2CCN(C)CC2)c2cc(OC)c(OC)cc2n1	x	x	x	-11%
O=CNc1ccc(/C=C/c2ccnc3ccccc23)cc1	x	x	x	29%
CCCCc1nc2cc(C(=O)N3CCC(O)CC3)ccc2o1	u	-1%	-1%	3.5µM*
O=C(Nc1ccc(-c2ccc([N+](=O)[O-])cc2)cc1)c1ccccc1F	40%	-4%	2%	4%
